# Laboratory results published in PubChem BioAssay AID1347418 (Sanford-Burnham Center for Chemical Genomics, 2020).
# The whole screen tested about 1,300 compounds, of which about 750 (58%) were called active. The list shows a part of the results.
# Molecular target: Sulfhydryl oxidase 1 (Homo sapiens) (UniProt O00391)
# Experiment: inhibition of human sulfhydryl oxidase QSOX1 – biochemical, ROS-Glo H2O2 luminescence, HTS, primary screen (AID 1347418)
# Settings: recombinant QSOX1, ROS-Glo H2O2 luminescence; at 12.5 µM; hits give high values; active = any value above zero
# Chain of Sulfhydryl oxidase 1 (Homo sapiens) (O00391 whole entry, looked up): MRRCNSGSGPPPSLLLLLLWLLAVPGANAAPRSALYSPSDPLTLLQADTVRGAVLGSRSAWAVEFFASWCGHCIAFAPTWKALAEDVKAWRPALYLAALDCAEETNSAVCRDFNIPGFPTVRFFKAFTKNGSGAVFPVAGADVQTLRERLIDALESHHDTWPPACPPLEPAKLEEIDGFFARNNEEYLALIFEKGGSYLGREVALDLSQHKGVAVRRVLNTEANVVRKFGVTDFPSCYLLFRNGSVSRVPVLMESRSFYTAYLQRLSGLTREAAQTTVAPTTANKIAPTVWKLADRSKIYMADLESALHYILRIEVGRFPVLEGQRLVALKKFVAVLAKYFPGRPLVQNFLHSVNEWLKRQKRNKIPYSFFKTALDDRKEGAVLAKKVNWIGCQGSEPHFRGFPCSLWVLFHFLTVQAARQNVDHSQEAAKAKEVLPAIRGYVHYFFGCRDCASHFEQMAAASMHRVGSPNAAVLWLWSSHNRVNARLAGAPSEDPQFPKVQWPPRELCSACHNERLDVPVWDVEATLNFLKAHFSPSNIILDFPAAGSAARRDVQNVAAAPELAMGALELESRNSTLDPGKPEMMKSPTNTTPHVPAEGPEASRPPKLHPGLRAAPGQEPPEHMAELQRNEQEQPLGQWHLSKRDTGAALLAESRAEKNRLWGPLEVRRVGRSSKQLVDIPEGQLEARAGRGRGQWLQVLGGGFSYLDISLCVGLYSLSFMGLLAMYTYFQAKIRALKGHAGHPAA
row,Structure (SMILES),inhibition
1,Oc1cc2c(cc1O)CN(C(=S)NCCc1ccc(Cl)cc1)CCC2,25.5% (active)
2,CCN(CC)CCOC(=O)C1(C2CCCCC2)CCCCC1,-1.9% (inactive)
3,CC(=O)NCCc1c[nH]c2ccc(O)cc12,27.5% (active)
4,CC(=O)N[C@@H](CS)C(=O)O,1.8% (active)
5,CN1CCc2cccc3c2C1Cc1ccc(O)c(O)c1-3 (stereo not drawn),17.1% (active)
6,N=C(N)N1CCc2ccccc2C1,-3.7% (inactive)
7,CCOC(=O)C(C)Oc1cccc2c(=O)n(CC(=O)Nc3ccc4c(c3)OCCO4)ccc12 (stereo not drawn),-3.2% (inactive)
8,CC1CN(S(=O)(=O)c2cccc3cnccc23)CCN1 (stereo not drawn),3% (active)
9,CC(C)C[C@H](NC(=O)[C@@H](O)[C@H](N)Cc1ccccc1)C(=O)O,0.1% (active)
10,COc1cc2c(cc1O)CC[C@@H]1[C@@H]2CC[C@]2(C)[C@@H](O)CC[C@@H]12,36% (active)
11,NC(Cc1cccc(-c2ccccc2CP(=O)(O)O)c1)C(=O)O (stereo not drawn),-2% (inactive)
12,NCC(O)(CS(=O)(=O)O)c1ccc(Cl)cc1 (stereo not drawn),7.3% (active)
13,C=CCN1CCc2c(cc(O)c(O)c2Cl)C(c2ccccc2)C1 (stereo not drawn),31.6% (active)
14,C=CCN1CCc2cc(O)c(O)cc2C(c2ccccc2)C1 (stereo not drawn),18% (active)
15,CCc1cccc2c3c([nH]c12)C(CC)(CC(=O)O)OCC3 (stereo not drawn),9.9% (active)
16,CCOC(=O)C12CC1/C(=N/O)c1ccccc1O2 (stereo not drawn),0.7% (active)
17,CCNC(=O)[C@H]1O[C@@H](n2cnc3c(N)nc(NCCc4ccc(CCC(=O)O)cc4)nc32)C(O)[C@H]1O (stereo partly drawn),1.5% (active)
18,CN(C)c1cc2c(Nc3ccc4c(cnn4Cc4ccccc4)c3)ncnc2cn1,-0.7% (inactive)
19,CCCC(=O)NCCc1c2n(c3ccc(OC)cc13)CCCc1ccccc1-2,15% (active)
20,CC(=O)O[C@H]1Cc2ccccc2N(C(N)=O)c2ccccc21,0.3% (active)
21,Cc1ccccc1/C=C/C1=NCCN1,0.5% (active)
22,CC(=O)N1CCN(c2ccc(OC[C@H]3CO[C@](Cn4ccnc4)(c4ccc(Cl)cc4Cl)O3)cc2)CC1,9.3% (active)
23,CCCC1O[C@@H]2C[C@H]3[C@@H]4CCC5=CC(=O)C=C[C@]5(C)[C@H]4[C@@H](O)C[C@]3(C)[C@]2(C(=O)CO)O1 (stereo partly drawn),-0.8% (inactive)
24,O=C(O)C1CCCN(CCC=C(c2ccccc2)c2ccccc2)C1 (stereo not drawn),-3.9% (inactive)
25,CN1CCCC1CCOC(C)(c1ccccc1)c1ccc(Cl)cc1 (stereo not drawn),0.6% (active)
26,NS(=O)(=O)c1cc2c(cc1Cl)NC=NS2(=O)=O,2.5% (active)

row,Structure (SMILES),inhibition
1,CN/C(=C\[N+](=O)[O-])NCCSCc1ccc(CN(C)C)o1,-12.3% (inactive)
2,CCCCCCCCCCCCCCCC(=O)NCCO,-1.3% (inactive)
3,CN(C)CCCN1c2ccccc2Sc2ccc(C(F)(F)F)cc21,24.1% (active)
4,CC(=O)[C@]1(O)Cc2c(O)c3c(c(O)c2[C@@H](O[C@H]2C[C@H](N)[C@H](O)[C@H](C)O2)C1)C(=O)c1ccccc1C3=O,-0.7% (inactive)
5,O=c1[nH]c(=O)c2nc3ccccc3nc2[nH]1,8% (active)
6,CCCCCN(C)CCC(O)(P(=O)(O)O)P(=O)(O)O,0.6% (active)
7,CC(N)=O,4.6% (active)
8,O=C1N=C(O)C(c2ccccc2)(c2ccccc2)N1,-3.8% (inactive)
9,O=C(O)CN(CCN(CC(=O)O)CC(=O)O)CCN(CC(=O)O)CC(=O)O,-5% (inactive)
10,N#CC(C#N)=C(N)/C(C#N)=C/c1ccc(O)cc1,11.6% (active)
11,N=c1nc(N2CCCCC2)cc(N)n1O,1% (active)
12,N#C/C(=C\c1ccc(O)c(O)c1)C(=O)NCCc1ccccc1,28.3% (active)
13,COc1cc([C@@H]2c3cc4c(cc3[C@H](O)C3COC(=O)[C@@H]32)OCO4)cc(OC)c1OC (stereo partly drawn),1.1% (active)
14,COc1ccc2c(c1)c(CC(=O)O)c(C)n2C(=O)c1ccccc1,-3.5% (inactive)
15,O=c1c(-c2ccc(O)cc2)coc2cc(O)ccc12,7.6% (active)
16,CCn1ccnc1CC1COc2ccccc2O1 (stereo not drawn),0.9% (active)
17,COc1cc(/C=C(\C#N)C(=O)Nc2nnc(C(F)(F)F)s2)ccc1OCc1ccc(C(F)(F)F)cc1C(F)(F)F,0.8% (active)
18,Cc1cc(O)c2c(c1)C(=O)c1cc(O)cc(O)c1C2=O,10.6% (active)
19,CCN(CC)CC(=O)Nc1c(C)cccc1C,-1.3% (inactive)
20,CC(C)(Oc1ccc(C2CC2(Cl)Cl)cc1)C(=O)O (stereo not drawn),2.5% (active)
21,N[C@@H](Cc1c[nH]c2ccc(O)cc12)C(=O)O,8.4% (active)
22,COc1ccc(C2CNC(=O)C2)cc1OC1CCCC1 (stereo not drawn),-7.5% (inactive)
23,COC1(C2=NCCN2)COc2ccccc2O1 (stereo not drawn),3.2% (active)
24,Clc1cccc(Cl)c1NC1=NCCN1,-1.9% (inactive)
25,Cc1cccc(C(=O)NCN2CCN(c3ccccc3C#N)CC2)c1,-1.8% (inactive)
26,Oc1cc(O)cc(/C=C/c2ccc(O)c(O)c2)c1,44% (active)

row,Structure (SMILES),inhibition
1,O=c1onc2cnc3ccccc3n12,1.7% (active)
2,N#C/C(=C\c1ccc(O)c(O)c1)C(=O)c1ccc(O)c(O)c1,17.4% (active)
3,CCCCOc1cc(CC2CNC(=O)N2)ccc1OC (stereo not drawn),-0.2% (inactive)
4,C[C@]12CC[C@@H]3c4ccc(O)cc4CC[C@H]3[C@@H]1CC[C@@H]2O,5.6% (active)
5,O=C(c1ccc(OCCCc2cnc[nH]2)cc1)C1CC1,-3.2% (inactive)
6,CC1CCN(CC[C@H]2CCCN2S(=O)(=O)c2cccc(O)c2)CC1,-3.7% (inactive)
7,O=C1NC(c2cccc([N+](=O)[O-])c2)=CCN1c1ccccc1O,3.1% (active)
8,CCN(CC)CCCC(C)Nc1c2ccc(Cl)cc2nc2ccc(OC)cc12 (stereo not drawn),0.7% (active)
9,CC[C@H]1CN2CCc3cc(OC)c(OC)cc3[C@@H]2C[C@@H]1C[C@H]1NCCc2cc(OC)c(OC)cc21,1.7% (active)
10,Nc1nc2ccc(Cl)cc2c2nc(-c3ccco3)nn12,-0.2% (inactive)
11,CNCCNS(=O)(=O)c1cccc2cnccc12,-3% (inactive)
12,O=C1NCC2(CCN(CCc3ccccc3)CC2)O1,-1% (inactive)
13,CCCNC(=O)NS(=O)(=O)c1ccc(Cl)cc1,0.2% (active)
14,CC[C@H](NC(=O)c1c(C)c(-c2ccccc2)nc2ccccc12)c1ccccc1,-2% (inactive)
15,COCCc1ccc(OCC(O)CNC(C)C)cc1 (stereo not drawn),-2% (inactive)
16,CC(C)(C)c1ccc(S(=O)(=O)/C=C/C#N)cc1,1.2% (active)
17,CC(=O)Oc1cc(C(C)C)c(OCCN(C)C)cc1C,0.4% (active)
18,CSc1ccc2c(c1)N(CCC1CCCCN1C)c1ccccc1S2 (stereo not drawn),46.5% (active)
19,NC(=S)c1ccc[n+]([C@@H]2O[C@@H](COP(=O)([O-])OP(=O)(O)OC[C@H]3O[C@@H](n4cnc5c(N)ncnc54)C(OP(=O)(O)O)[C@H]3O)C(O)C2O)c1 (stereo partly drawn),3.1% (active)
20,N[C@@H](Cc1c[nH]c2ccccc12)C(=O)O,-0.2% (inactive)
21,COc1ccccc1N1CCN(CCCNc2cc(=O)n(C)c(=O)n2C)CC1,10.9% (active)
22,Brc1c(NC2=NCCN2)ccc2nccnc12,-3.8% (inactive)
23,CC(C)NCC(O)c1cc(O)cc(O)c1 (stereo not drawn),-2.6% (inactive)
24,O=C(O)c1cc2cc(Cc3cccnc3)ccc2o1,-7.8% (inactive)
25,CC(C)NC[C@H](O)COc1cccc2[nH]ccc12,-0.8% (inactive)
26,CC(=O)c1ccc(S(=O)(=O)NC(=O)NC2CCCCC2)cc1,-5.7% (inactive)

row,Structure (SMILES),inhibition
1,O=c1ccc2ccc(O)c(O)c2o1,31.6% (active)
2,CC12CC3CC(C)(C1)CC(N)(C3)C2,3.5% (active)
3,O=C1NC(=O)/C(=C/c2ccc3nccnc3c2)S1,4.5% (active)
4,NC1(C(=O)O)CCCCC1,-3.9% (inactive)
5,CC(=O)/C(C)=N/O,-5.2% (inactive)
6,c1ccc2c(c1)CCC[C@H]2Nc1nc2ccccc2[nH]1,12.1% (active)
7,c1ccc(-c2ccccn2)nc1,7.3% (active)
8,OCCN(CCO)c1nc(N2CCCCC2)c2nc(N(CCO)CCO)nc(N3CCCCC3)c2n1,46.4% (active)
9,O=C(O)c1cccnc1Nc1cccc(C(F)(F)F)c1,3.2% (active)
10,COCCCC/C(=N\OCCN)c1ccc(C(F)(F)F)cc1,-2% (inactive)
11,Nc1c2c(nc3ccccc13)CCCC2O (stereo not drawn),-1% (inactive)
12,O=C1CCC(c2ccc(-n3ccnc3)cc2)=NN1,6.6% (active)
13,N=C(N)SCCc1cnc[nH]1,2.7% (active)
14,CC(C)c1cccc(C(C)C)c1N1C(=O)c2ccc(O)cc2C1=O,0.3% (active)
15,CN(CC[C@@H](Oc1ccc(C(F)(F)F)cc1)c1ccccc1)CC(=O)O,6.8% (active)
16,COc1cccc(C(=O)NCCN2CCN(c3ccc(Cl)cc3)CC2)c1,21.7% (active)
17,CC[C@H](C)C(=O)O[C@H]1CCC=C2C=C[C@H](C)[C@H](CC[C@@H]3C[C@@H](O)CC(=O)O3)[C@H]21,-6.8% (inactive)
18,Cn1c(=O)c2c(nc(/C=C/c3cccc(Cl)c3)n2C)n(C)c1=O,11.3% (active)
19,CC(C)(C)NCC(O)c1ccc(O)c(CO)c1 (stereo not drawn),5.3% (active)
20,CCN1CCc2nc(N)oc2CC1,2.8% (active)
21,Cc1scc2c1N(C(=O)CN1CCN(C)CC1)c1ccccc1NC2=O,1.4% (active)
22,CCCCCC[C@@H]([C@@H](C)O)n1cnc2c(N)ncnc21,-0.9% (inactive)
23,CC(C)(C)NCC(O)COc1nsnc1N1CCOCC1 (stereo not drawn),3.3% (active)
24,CC1=NS(=O)(=O)c2cc(Cl)ccc2N1,-1.4% (inactive)
25,CC1=C(C)C(=O)C(CCCCC#CCCCC#CCO)=C(C)C1=O,5.7% (active)
